Methyltransferases = Primary Screen for Target Class Profiling of Small Molecule Inhibitors of Methyltransferases. AID 1745853, 2022. calls only at 40 µM. 25,000 compounds, 3.9% hits. purified enzyme, MTase-Glo SAH luminescence; active compounds read low; call rule not given here
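Each enzyme was assayed with SAM and its substrate. SAH formation detected by MTase-Glo luminescence; single-point 40 uM screen[…].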
MTase-Glo ctr = counter-screen for methyltransferase inhibitors: coupling enzymes without methyltransferase. Potency, µM (titrated, usually from 57.3 µM), without a hit: at the top dose activity change, negative = inhibition, hits mostly inhibitors. 180 compounds, 6% hits. MTase-Glo coupled enzymes, SAH conversion luminescence, no MTase. shares compounds with Methyltransferases; active = well fitted inhibition curve with a large enough effect; inconclusive = small, poorly fitted or top-dose-only effect; note: potency is the fitted concentration of half-maximal effect
The depositor's hits bear a star; i = inactive; ? = inconclusive; + = active, no number; [ ] = another dose, or the depositor's remark. This excerpt belongs to a sample that is enriched for hits. % is set by controls: 0 for no effect and ±100 for the full control effect.

SMILES	Methyltransferases	others
CCCN1C(=O)c2cc(C(=O)NCc3ccc(CC)cc3)nn2CC1(C)C(=O)NC1CCCC1 (configuration not stated)	i
COc1ccc(-c2[nH]nc3ncc(C(=O)N4CCC(c5ccccc5)CC4)nc23)c(C)c1	+	MTase-Glo ctr=-11%[85.7 µM]
CCCN1C(=O)c2c(C(=O)NCCc3ccccc3Cl)ncn2CC1(C)C(=O)NC1CCCC1 (configuration not stated)	i
COCCCN1C(=O)c2ccc(-c3ccco3)n2CC1(C)C(=O)NCc1ccccc1 (configuration not stated)	i
Cc1cccc2nc(CNC(=O)c3cccc(C4CCNC4)c3)cn12 (configuration not stated)	i
CCN(CC)c1ncccc1CNC(=O)Nc1cccc(OC)c1	i
CN(C)c1ccc(CNC(=O)CCCn2ccc3cc(S(=O)(=O)N4CCCC4)ccc32)cc1	i
COc1ccc(-c2cc3n(n2)CC(C)(C(=O)NCc2ccccc2)N(Cc2ccc(F)cc2)C3=O)cc1 (configuration not stated)	i
O=C(NCc1cccc(Cl)c1)c1cnc2c(c1)N(C(=O)Cc1ccc(O)cc1)CCC2	+	MTase-Glo ctr=18µM*
Cc1nc2cccnc2n1CC1CCCN(S(=O)(=O)c2ccc3c(c2)OCCO3)C1 (configuration not stated)	+	MTase-Glo ctr=-3%
O=C(NCc1nn(Cc2ccccc2)c2ccccc12)c1ccccc1C(F)(F)F	i
CC(C)OCCCN1C(=O)c2ccc(-c3ccco3)n2CC1(C)C(=O)NC1CCCCCC1 (configuration not stated)	i
CCCn1c(=O)c2ccc(C(=O)NC3CCCC3)cc2n2c(=O)n(CC(=O)c3ccc(OCC)cc3)nc12	i
CC(C)Cn1c(=O)c2ccccc2n2c(SCc3c(F)cccc3Cl)nnc12	i
CCCN1C(=O)c2cc(C(=O)NCCCN3CCOCC3)nn2CC1(C)C(=O)NC1CCCC1 (configuration not stated)	i
COc1cc(N2CCC(N3CCN(C)CC3)CC2)ccc1Nc1ncnc(Nc2ccccc2S(=O)(=O)C(C)C)n1	i
COc1ccccc1CNC(=O)C1c2c(n(C)c3ccccc23)SCC(=O)N1c1ccc(F)cc1 (configuration not stated)	i
CC(C)NC(=O)c1ccc2c(=O)n(Cc3ccccc3)c3nnc(SCc4cccc(F)c4)n3c2c1	i
Nc1ccc(CCNc2ncnc3c2ncn3C2OC(CO)C(O)C2O)cc1 (configuration not stated)	i
O=C(Cc1ccccc1)OC[C@H]1O[C@H](O[C@H]2O[C@H](CO)[C@@H](O)[C@H](O)[C@H]2O)[C@H](O)[C@@H](O)[C@@H]1O	i
CCN(CC)CCNC(=O)CCc1nnc2n(Cc3ccccc3)c(=O)c3ccccc3n12	i
CCCn1c(=O)c2cc(Cl)ccc2n2c(SCC(=O)Nc3ccc(F)cc3)nnc12	i
COc1ccc(-c2cc3nc4c(c(=O)n3[nH]2)CN(C(=O)CN(C)S(=O)(=O)c2cnc[nH]2)CC4)cc1	+	MTase-Glo ctr=-6%
CC1(C(=O)NC2CCCCCC2)Cn2c(cc3occc32)C(=O)N1CC1CCCO1 (configuration not stated)	i
CC1CN(c2cc3c(cc2F)c(=O)c(C(=O)O)cn3-c2ccc(F)cc2F)CCN1 (configuration not stated)	i
SMILES	Methyltransferases	others
COc1cncc(Nc2ncc(-c3ccccc3OC)c3c2OCC3)c1	+	MTase-Glo ctr=-3%[85.7 µM]
O=C(CCc1nnc2n(Cc3ccccc3)c(=O)c3ccccc3n12)Nc1ccc(F)cc1	i
COc1cc(Nc2nc3c(s2)CCCC3c2ccccc2)ccc1-n1cnc(C)c1 (configuration not stated)	i
O=C(OCc1ccccc1)N1CCOCC12CCN(Cc1c[nH]c3ccccc13)CC2	+	MTase-Glo ctr=3%[85.7 µM]
O=C(Cn1ccc2cc(S(=O)(=O)N3CCCCC3)ccc21)NCc1cccs1	i
CCCn1c(=O)c2ccc(C(=O)NC3CCCCC3)cc2n2c(=O)n(CC(=O)Nc3ccccc3)nc12	i
Cc1ccc(NC(=O)N2CCCN(CCn3nc4n(c3=O)CCCC4)CC2)cc1F	i
CN1CCCN(C[C@@H]2CN(C(=O)c3ccn(C)n3)C[C@@H]2CO)CC1	i
COc1ccc2cc3n(c2c1)CC(C)(C(=O)NCC1CCCO1)N(Cc1ccccc1C)C3=O (configuration not stated)	i
CC(C)Cn1c(=O)c2ccc(C(=O)NC3CCCC3)cc2n2c(=O)n(Cc3c(F)cccc3Cl)nc12	i
CCCN1C(=O)c2ccc(-c3ccccc3)n2CC1(C)C(=O)NC1CCCCC1 (configuration not stated)	i
CCOc1ccc(CN2C(=O)c3ccc(-c4ccco4)n3CC2(C)C(=O)NC2CCC(C)CC2)cc1 (configuration not stated)	i
Cc1nccn1CCC1CCN(c2nccc(-c3ccccn3)n2)CC1	+	MTase-Glo ctr=4%
